A488 fluor: A488 region autofluorescence; compound autofluorescence, A488 spectral region, dye equivalency; Compound Type: qHTS ECL - MLSMR; max dye equivalency, M; actives 0.1% (n = 59,000)
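Readout is A488 dye-equivalent concentration, calibrated by a per-plate six-point Alexa 488 series. Compounds in 100 mM Tris buffer pH 8.0 were incubated 15 min at room temperature. Plates were imaged using 480 nm excitation/540 nm emission filters.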
Resorufin autofl: resorufin region autofluorescence | max dye-equivalent concentration, M | actives 0.04% (n = 59,000) | Compound fluorescence, resorufin region 547/598 nm, buffer; active compounds read high
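Intrinsic fluorescence profiled in the resorufin window (ex 547 nm, em 598 nm) after 15 min at room temperature in pH 8.0 Tris buffer (100 mM); responses normalized against a six-point resorufin standard series as dye-equivalent concentration.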
Fluorescein fluor: compound autofluorescence in fluorescein spectral region. Compound autofluorescence, 480/540 nm, fluorescein-equivalent; active compounds read high. max fluorescein-equivalent concentration, M. actives 0.91% (n = 59,000). AID 593; in the data active = max fluorescein-equivalent concentration above about 10 nM; inconclusive = between about 1.1 nM and that limit
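Normalized response (dye-equivalent concentration) derives from comparing each well's 540 nm emission, under 480 nm excitation, with plate-resident fluorescein standards. Compounds were held in 100 mM Tris, pH 8.0, for 15 min at room temperature.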
Rhodamine autofl: compound autofluorescence in rhodamine spectral region; Rhodamine-region fluorescence, 547/598 nm, Tris buffer; active compounds read high; actives 0.05% (n = 59,000); AID 594; max dye-equivalent concentration, M; in the data active = max dye-equivalent concentration above about 11 nM; inconclusive = between about 1.1 nM and that limit
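Intensities are converted to rhodamine-equivalent concentration using a six-point rhodamine standard on each plate. Compounds sit 15 min at room temperature in 100 mM Tris buffer, pH 8.0; read uses the 547/598 nm excitation/emission pair.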
TexasRed autofl: compounds fluorescent in Texas Red spectral region | Compound fluorescence, Texas Red channel, 547/618 nm; active compounds read high | max dye-equivalent concentration, M | actives 0.06% (n = 59,000); in the data active = max dye-equivalent concentration above about 10 nM; inconclusive = between about 1.1 nM and that limit
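Dye-equivalent concentrations come from scaling compound signal (ex 547, em 618 nm) to six Texas Red standard concentrations run on every plate, after 15 min room-temperature incubation in pH 8.0 Tris (100 mM).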
A647 fluor: compound autofluorescence in A647 spectral region. Compound fluorescence, A647 channel (570/671 nm), Tris buffer. max dye-equivalent concentration, M. 59,000 tested, under 10 active. AID 592;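 also: values scaled relative to a standard on each plate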
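Compounds pinned into 100 mM Tris pH 8.0, 15 min at room temperature, then read with 570 nm excitation/671 nm emission filters. Fluorescence normalized to an on-plate six-point Alexa 647 standard curve, giving dye-equivalent concentration per compound concentration.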
Numbers without * were called inactive; i = inactive; ? = inconclusive; ! = a repeat was not active. An excerpt weighted towards active compounds, which were near 0.95% of everything screened. Unless noted, no rule for the calls is given here.

SMILES | A488 fluor | Resorufin autofl | Fluorescein fluor | Rhodamine autofl | TexasRed autofl | A647 fluor
N#CC(C#N)=Cc1cc(O)c(O)c(O)c1 | ? | i | 4.4e-08M* | i | i | 5.8e-08
CC1=C[C@@H]2c3cccc4[nH]cc(c34)C[C@H]2N(C)C1 | ? | i | 5.9e-08M* | i | i | 3.5e-08
N#C/C(=C\c1ccc(O)c(O)c1)C(N)=S | i | i | 2.5e-08M* | i | ? | 1e-08
CC(C)[C@H]1C(=O)N2CCC[C@H]2[C@]2(O)O[C@](NC(=O)[C@@H]3C=C4c5cccc6[nH]cc(c56)C[C@H]4N(C)C3)(C(C)C)C(=O)N12 | ? | i | 5.3e-08M* | i | i | 1e-09
c1ccc2c(c1)[nH]c1cnccc12 | i | i | ? | i | i | 3.7e-08
C=CCN1CCc2cccc3c2[C@@H]1Cc1ccc(O)c(O)c1-3 | i | i | ? | i | i | 1e-09
NC(N)=Nc1ccc2[nH]c3c(c2c1)C[C@]1(O)[C@@H]2Cc4ccc(O)c5c4[C@]1(CCN2CC1CC1)[C@H]3O5 | i | i | ? | i | i | 4.3e-08
COc1cc2ccccc2c2cc([N+](=O)[O-])oc12 | ? | i | 4e-08M* | i | i | 1e-09
COc1cc2c(cc1OC)-c1c(O)c(OC)cc3c1[C@@H](C2)N(C)CC3 | i | i | i | i | i | 3.1e-09
CN(C)c1ccc(N=Cc2c(O)n(CCC3=CCCCC3)c(=O)[nH]c2=O)cc1 | i | i | 1.4e-08M* | i | ? | 1e-09
CCN(CC)C(=O)N[C@@H]1C[C@H]2c3cccc4[nH]cc(c34)C[C@@H]2N(C)C1 | i | i | ? | i | i | 1.1e-08
CN1C(=O)C(Cc2c[nH]c3ccccc23)C(=O)N(C)C1=O | ? | 1e-08M* | 3.4e-08M* | 1.4e-08M* | ? | 3.7e-08
COc1ccc2c3c([nH]c2c1)C(C)=NCC3 | i | i | ? | i | i | 1e-09
CC(C)[C@@]1(NC(=O)[C@@H]2C=C3c4cccc5[nH]cc(c45)C[C@H]3N(C)C2)O[C@@]2(O)[C@@H]3CCCN3C(=O)[C@H](Cc3ccccc3)N2C1=O | ? | i | 3.8e-08M* | i | i | 1e-09
O=C(CCCN1CCC2(CC1)C(=O)N(CCc1ccc(N=C=S)cc1)CN2c1ccccc1)c1ccc(F)cc1 | i | i | ? | i | i | 6e-08
CCCCCCCCCCCCCC(=O)O[C@H]1[C@@H](C)[C@@]2(O)[C@@H](C=C(CO)C[C@]3(O)C(=O)C(C)=C[C@@H]23)C2C(C)(C)[C@]21OC(C)=O (stereo partly specified) | i | i | i | i | i | 1e-09
COCCNC(=O)c1c(NC(=O)c2ccco2)n(Cc2ccccc2)c2nc3ccccc3nc12 | i | i | 1.1e-08M* | i | i | 1.9e-09
CC(C)C[C@H]1C(=O)N2CCC[C@@H]2[C@]2(O)O[C@](NC(=O)[C@H]3C=C4c5cccc6[nH]cc(c56)C[C@H]4N(C)C3)(C(C)C)C(=O)N12 | i | i | 1.3e-08M* | i | i | 1e-09
C=C(C)[C@H]1Cc2c(ccc3c2O[C@H]2COc4cc(OC)c(OC)cc4[C@@H]2C3=O)O1 | i | i | ? | i | i | 1.3e-09
CCN(CC)C(=O)N[C@H]1C=C2c3cccc4[nH]cc(c34)C[C@@H]2N(C)C1 | ? | i | 5e-08M* | i | ? | 2.3e-09
CC[C@H](CO)NC(=O)[C@@H]1C=C2c3cccc4c3c(cn4C)C[C@@H]2N(C)C1 | i | i | 1.5e-08M* | i | i | 1.8e-09
NC(=NCCC[C@@H](N)C(=O)O)N[N+](=O)[O-] | i | i | ? | i | ? | 1.4e-08
O=c1[nH]c(=O)n(CCC2=CCCCC2)c(O)c1C=NCCN1CCNCC1 | i | i | i | i | i | 1.7e-08
N[C@]1(C(=O)O)CC[C@@H](C(=O)O)C1 | i | i | ? | i | ? | 1.6e-08
CN1C[C@H](CO)C=C2c3cccc4[nH]cc(c34)C[C@H]21 | i | i | 1.5e-08M* | i | i | 6.5e-09
SMILES | A488 fluor | Resorufin autofl | Fluorescein fluor | Rhodamine autofl | TexasRed autofl | A647 fluor
O=C(Cn1ncc2c3ccccc3n(Cc3cccc(Cl)c3)c2c1=O)N1CCC2(CC1)OCCO2 | ? | i | 2.5e-08M* | i | ? | 1e-09
N[C@@H](Cc1cc(O)c(O)cc1O)C(=O)O | i | i | i | i | i | 5.5e-09
Cc1c2ccncc2c(C)c2c1[nH]c1ccccc12 | i | i | 1.1e-08M*! | i | i | 3.7e-09
Nc1c(C(=O)NCCc2ccccc2)c2nc3ccccc3nc2n1CCN1CCOCC1 | i | i | ? | i | i | 3.6e-08
CC(=O)[C@@H]1CC[C@@H]2[C@H]3CC[C@H]4C[C@@H](O)CC[C@]4(C)[C@@H]3C(=O)C[C@]21C | i | i | ? | i | i | 4.8e-08
CC(C)[C@]1(NC(=O)[C@H]2C=C3c4cccc5[nH]cc(c45)C[C@H]3N(C)C2)O[C@@]2(O)[C@H]3CCCN3C(=O)[C@H](Cc3ccccc3)N2C1=O | i | i | ? | i | i | 1e-09
O=c1[nH]c(=O)n(-c2ccc(F)cc2)c(O)c1C=Nc1ccccc1N1CCCC1 | ? | i | 4e-08M* | i | i | 1.5e-08
C=C(C)[C@@H]1CN[C@H](C(=O)O)[C@H]1CC(=O)O | i | i | i | i | ? | 4.2e-09
CN1CCN(c2ccc([N+](=O)[O-])c3[nH]o[n+](=O)c23)CC1 | ? | i | 1.3e-07M* | ? | i | 4.7e-08

Source: PubChem BioAssay (National Center for Advancing Translational Sciences (NCATS))
